Experimental findings from PubChem BioAssay (NCATS) are described below.

Assay [1] has as its system WaGa. The assay is described as follows: qHTS assay to identify novel small-molecules to repurpose for Merkel cell carcinoma treatment (AID 1296009). Note: nearly all actives have a fitted effect of over 60% in size. Note: potency is the fitted concentration of half-maximal effect. Particulars: MCC and control cell lines, CellTiter-Glo viability, 72 h; series mostly up to 46 µM. In a few lines:
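Cell viability measured by CellTiter-Glo following 72 hr compound treatment at 37 degree celsius, with NPC and MIPE libraries tested in 8- and 11-point concentration series.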

Assay [2] deals with C33A. The assay is described as follows: Primary qHTS to identify gynecologic anti-cancer compounds using libraries of approved drugs and bioactive compounds (AID 1345084). Note: nearly all actives have a fitted effect of over 55% in size. Note: potency is the fitted concentration of half-maximal effect. Particulars: Gynecologic cancer cell panel viability, ATPlite luminescence, 48 h; series mostly up to 57.5 µM. In a few lines: (§1)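 Cell viability after 48 h drug treatment, ATPlite luminescence readout; five doses.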

Assay [3] deals with CAOV3. The description is as above. Conditions: Gynecologic cancer cell panel viability, ATPlite luminescence, 48 h; series mostly up to 57.5 µM. In a few lines: as §1
In assay [4] the test system is CASKI. The description is as above. Conditions: Gynecologic cancer cell panel viability, ATPlite luminescence, 48 h; series mostly up to 57.5 µM. In a few lines: as §1
Assay [5] relates to Es-2. Described as above. Particulars: Gynecologic cancer cell panel viability, ATPlite luminescence, 48 h; series mostly up to 57.5 µM. In a few lines:
as §1

Assay [6] relates to HeLa. The assay is described as above. Particulars: Gynecologic cancer cell panel viability, ATPlite luminescence, 48 h; series mostly up to 57.5 µM. In a few lines: as §1
The test system of assay [7] is Hek293T. The description is as above. Particulars: Gynecologic cancer cell panel viability, ATPlite luminescence, 48 h, control line for the selectivity index; series mostly up to 57.5 µM. In a few lines: as §1
Assay [8] has as its system JEG-3. Described as above. Conditions: Gynecologic cancer cell panel viability, ATPlite luminescence, 48 h; series mostly up to 57.5 µM. In a few lines:
as §1

Assay [9] relates to OV90. The assay is described as above. Particulars: Gynecologic cancer cell panel viability, ATPlite luminescence, 48 h; series mostly up to 57.5 µM. In a few lines:
as §1

Assay [10] has as its system PA-1. The assay is described as above. Conditions: Gynecologic cancer cell panel viability, ATPlite luminescence, 48 h; series mostly up to 57.5 µM. In a few lines: as §1
Assay [11] has as its system SKOV3. Described as above. Particulars: Gynecologic cancer cell panel viability, ATPlite luminescence, 48 h; series mostly up to 57.5 µM. In a few lines:
as §1

Assay [12] has as its system Tov-21-G. The description is as above. Conditions: Gynecologic cancer cell panel viability, ATPlite luminescence, 48 h; series mostly up to 57.5 µM. In a few lines: as §1
The test system of assay [13] is Tov112D. The assay is described as above. Conditions: Gynecologic cancer cell panel viability, ATPlite luminescence, 48 h; series mostly up to 57.5 µM. In a few lines:
as §1

Assay [14] in a line: Drug repurposing screens with cells derived from glioblastoma tumor samples (AID 1345199). Note: nearly all actives have a fitted effect of over 40% in size. Note: potency is the fitted concentration of half-maximal effect. Particulars: GBM patient neurospheres viability, ATP luminescence, 48 h; Potency: tumour line A unless noted; series mostly up to 45.9 µM. In a few lines: (§2)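 Primary testing used CD133+ neurospheres from four GBM patients, seven concentrations, 48 h exposure and ATP-based viability; confirmation added three slower-growing patient lines.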

For assay [15], the system named is astro. Described as above. Particulars: viability, ATP luminescence, 48 h; series mostly up to 45.9 µM. In a few lines: as §2
The target of assay [16] is Nuclear receptor subfamily 1 group I member 2 (Rattus norvegicus) (UniProt Q9R1A7). Briefly: qHTS assay for small molecule activators of the rat pregnane X receptor (rPXR) signaling pathway (AID 651751; call rule not given here; note: 0% is about no effect). Conditions: rPXR reporter cells, luciferase (One-Glo), 24 h.
Assay [17] can be described thus: qHTS assay for small molecule activators of the human pregnane X receptor (PXR) signaling pathway (AID 720659; call rule not given here; note: 0% is about no effect).
Assay [18] in a line: qHTS assay to identify inhibitors of the type 1 interferon - major histocompatibility complex class I in skeletal muscle: Counter screen cell viability and HiBit confirmation (AID 1347412). Note: potency is the fitted concentration of half-maximal effect; nearly all actives have a fitted effect of over 60% in size. Particulars: iHSKM muscle cells + IFN-b, HiBiT or CellTiter-Glo, 24 h. In a few lines: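 Luminescence read-out: Nano-Glo HiBiT lytic signal from C-terminally HiBiT-tagged HLA-B in CRISPR-edited human myoblasts, plus CellTiter Glo ATP as viability counter screen. IFN-beta 4.0 ng/ml; 24 hrs treatment at 37 C, 5% CO2.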

Where “and” joins values, the source holds several entries; their conditions need not be identical. Identical values can stand only once. Inconclusive results are not listed. The source holds several records for some structures; these can differ, active in one and inactive in another. Calls of active or inactive are those of the source. Unless noted, calls come from the whole dose curve; as a rule, active = well fitted curve in the direction sought with a large enough effect; inconclusive = small, poorly fitted or top-dose-only effect, or another doubt; inactive = no such curve, though single readings can be large; an effect the other way counts as inactive or inconclusive.

Nuclear receptor subfamily 1 group I member 2 (Rattus norvegicus), sequence (Q9R1A7 whole entry, looked up): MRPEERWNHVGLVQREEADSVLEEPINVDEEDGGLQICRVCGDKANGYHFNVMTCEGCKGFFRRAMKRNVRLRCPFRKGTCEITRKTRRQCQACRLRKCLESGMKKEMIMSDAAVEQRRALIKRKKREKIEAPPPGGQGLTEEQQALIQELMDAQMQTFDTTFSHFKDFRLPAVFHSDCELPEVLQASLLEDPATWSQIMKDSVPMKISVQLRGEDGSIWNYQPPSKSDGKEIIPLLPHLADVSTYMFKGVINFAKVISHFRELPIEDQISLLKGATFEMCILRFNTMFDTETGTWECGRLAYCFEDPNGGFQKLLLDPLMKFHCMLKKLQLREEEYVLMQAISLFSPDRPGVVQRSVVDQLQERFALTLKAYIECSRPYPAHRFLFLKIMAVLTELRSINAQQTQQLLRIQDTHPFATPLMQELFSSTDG

Take `O=C(O)COc1ccccc1`: the Potency result in assay [1], in assay [2], in [3], in [4], in [5] and in [6] was “inactive” each time. For the same compound, the Potency entry in [7], in assay [8], in [9], in assay [10], in assay [11] and in assay [12] was “inactive” in each case. Also, the Potency entry in assay [13], in assay [14] and in [15] was “inactive” in each case. The max response in assay [16] is -3.8% (inactive). Moreover, in assay [17], the compound was called inactive.
Turning to `CN[C@@H](C)[C@H](O)c1ccccc1`, the Potency entry in assay [1], in assay [2], in [3], in [4], in assay [5] and in assay [6] was “inactive” throughout. In addition, the Potency entry in assay [7], in [8], in [9], in assay [10], in assay [11] and in assay [12] was “inactive” in each case. For the same compound, the Potency result in assay [13], in assay [14] and in assay [15] was “inactive” in each case.
With `c1cc2ccc3cccc4ccc(c1)c2c34`, the Potency entry in assay [1], in assay [2], in [3], in assay [4], in assay [5] and in assay [6] was “inactive” throughout. Also, the Potency entry in [7], in assay [8], in [9], in [10], in assay [11] and in assay [12] was “inactive” throughout. Besides, the Potency entry in assay [14] and in assay [15] was “inactive” throughout. Moreover, the max response in assay [16] is 6.39% (inactive) and 2.28% (inactive). Also, the outcome in assay [17] was inactive.
Turning to `CCCCC(CC)COC(=O)c1ccccc1C(=O)OCC(CC)CCCC` (configuration not stated), the Potency result in assay [1], in assay [2], in assay [3], in assay [4], in assay [5] and in [6] was “inactive” each time. The Potency result in assay [7], in assay [8], in assay [10], in assay [12], in assay [13] and in assay [15] was “inactive” each time.
As for `O=C(O)c1cc(Oc2ccc(C(F)(F)F)cc2Cl)ccc1[N+](=O)[O-]`, the Potency entry in assay [1], in [2], in assay [3], in [4], in assay [5] and in assay [6] was “inactive” each time. Moreover, the Potency result in assay [9], in [10], in assay [11], in assay [12], in [13] and in assay [14] was “inactive” each time. Further, the Potency result in assay [15] was “inactive”. In addition, the max response in [16] was 2.53% (inactive). Besides, the call in assay [17] was inactive.
For `CC(C)(C)NC[C@H](O)c1ccc(O)cc1Cl`, the Potency result in [1], in [3], in assay [4], in [5], in [6] and in assay [7] was “inactive” throughout. The Potency result in [8], in [9], in assay [12], in assay [13], in [14] and in assay [15] was “inactive” in each case.
Consider `O=C(O)CNC(=O)c1c(O)c2ccccc2n(Cc2ccccc2)c1=O`, for which the Potency entry in assay [1], in [2], in assay [3], in assay [4], in assay [5] and in [6] was “inactive” each time. Moreover, the Potency entry in assay [7], in [9], in assay [10], in assay [11], in assay [12] and in [13] was “inactive” throughout.
Regarding `CCNC(=O)C[C@@H]1N=C(c2ccc(Cl)cc2)c2cc(OC)ccc2-n2c(C)nnc21`, the results for the Potency in assay [1] and in assay [10] were 5.9 µM (active) and 0.891 µM (active), respectively. For the same compound, the Potency result in assay [2], in assay [3], in [4] and in assay [13] was “inactive” in each case.
`CN(C)[C@@H]1C(=O)C(C(N)=O)=C(O)[C@@]2(O)C(=O)C3=C(O)c4c(O)cccc4[C@@](C)(O)[C@H]3[C@H](O)[C@@H]12`: the Potency entry in assay [1], in assay [14] and in assay [15] was “inactive” in each case. Also, the max response in assay [16] is 4.53% (inactive) and -0.0906% (inactive) and -2.17% (inactive).
Take `CCNC(=O)CC1N=C(c2ccc(Cl)cc2)c2cc(OC)ccc2-n2c(C)nnc21` (configuration not stated): the Potency result in assay [2], in assay [3], in assay [4], in assay [5], in assay [6] and in assay [7] was “inactive” each time. In addition, the Potency result in assay [8], in [9], in [10], in assay [12] and in [13] was “inactive” throughout. For the same compound, in assay [11], the Potency result was “inactive and 15.8 µM (active)”.
On to `CC(C)(C)C(O)C(Oc1ccc(Cl)cc1)n1cncn1` (configuration not stated), for which the Potency entry in assay [2], in assay [3], in [4], in [5], in assay [6] and in [7] was “inactive” each time. The Potency result in assay [8], in [10], in assay [11], in assay [12], in assay [13] and in assay [15] was “inactive” in each case.
On to `CC(C)Oc1cccc(NC(=O)c2ccccc2C(F)(F)F)c1`, for which the Potency in [1] was 38.6 µM (active); in assay [9], 31.6 µM (active). For the same compound, the Potency entry in [4], in assay [8] and in assay [15] was “inactive” each time.
For `CCCCCCCCCCCCCCCC[N+](C)(C)C`, the Potency in [1] is 2.37 µM (active); in assay [3], 8.91 µM (active); in [4] it was 20 µM (active); in [11], 28.2 µM (active); in assay [12], 7.94 µM (active); in assay [15], 11.2 µM (active). Further, the compound was classed as inactive in assay [17].
For `C[C@]12CCC(=O)C(O)=C1CC[C@@H]1[C@H]3CCC(=O)[C@@]3(C)CC[C@@H]12`, the Potency result in [1] and in assay [15] was “inactive” in each case.
Consider `C[C@@H]1[C@H](O)[C@@H](C)C=CC=CCCC=CC=CC=CC=C[C@H](O[C@H]2O[C@@H](C)[C@H](O)[C@@H](N)[C@@H]2O)CC2O[C@](O)(C[C@@H](O)[C@H](O)CC[C@@H](O)C[C@@H](O)C[C@@H](O)CC(=O)O[C@H]1C)C[C@H](O)[C@H]2C(=O)O`, for which the Potency entry in assay [1] and in assay [15] was “inactive” each time.
For the compound `O=C(O)CCCOc1ccc(Cl)cc1Cl`, the Potency entry in assay [2], in assay [3], in assay [4], in assay [5], in assay [6] and in assay [7] was “inactive” in each case. Further, the Potency result in assay [8], in assay [9], in assay [10], in assay [12], in [13] and in [14] was “inactive” throughout. Further, in [16], the max response is 8.43% (inactive). Also, in assay [17], the result was inactive.
Turning to `COc1ccc2c(c[n+](C)c3c4cc5c(cc4ccc23)OCO5)c1OC`, the Potency in assay [1] is 3.32 µM (active); in assay [18] (HiBiT), 7.01 µM (active); in assay [18] (Viability), 8.83 µM (active).
Regarding `C=CC(=O)NCNC(=O)C=C`, the Potency entry in assay [2], in [3], in assay [4], in [5], in assay [6] and in assay [7] was “inactive” throughout. The Potency result in [8], in [9], in assay [10], in assay [11], in assay [12] and in assay [13] was “inactive” throughout. Moreover, the Potency entry in assay [14] and in assay [15] was “inactive” each time. In assay [16], the max response was 1.16% (inactive) and 0.492% (inactive). In addition, the compound was classed as inactive in assay [17].
